Some of the results follow. No count for the full screen is at hand.
Target: furin, P09958
Assay: furin cleavage Z-score vs untreated control; higher = more cleavage, active = 3.5 or more, inactive = 1 or less, 8 variable residues between constant flanks
In short: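 Magnetic beads held 8-mer peptides by the N-terminus, each fused to a cDNA oligonucleotide, and purified furin was added for 7.5, 15 or 30 min. Released DNA was sequenced after PCR adapter tagging. The cleavage Z-score is the log count relative to furin-free reactions, lowess-adjusted and divided by median absolute deviation.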
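Further: purified furin at 1:10 enzyme:substrate in 50 mM HEPES pH 7.5.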

Chain of furin, P09958 (P09958 whole entry): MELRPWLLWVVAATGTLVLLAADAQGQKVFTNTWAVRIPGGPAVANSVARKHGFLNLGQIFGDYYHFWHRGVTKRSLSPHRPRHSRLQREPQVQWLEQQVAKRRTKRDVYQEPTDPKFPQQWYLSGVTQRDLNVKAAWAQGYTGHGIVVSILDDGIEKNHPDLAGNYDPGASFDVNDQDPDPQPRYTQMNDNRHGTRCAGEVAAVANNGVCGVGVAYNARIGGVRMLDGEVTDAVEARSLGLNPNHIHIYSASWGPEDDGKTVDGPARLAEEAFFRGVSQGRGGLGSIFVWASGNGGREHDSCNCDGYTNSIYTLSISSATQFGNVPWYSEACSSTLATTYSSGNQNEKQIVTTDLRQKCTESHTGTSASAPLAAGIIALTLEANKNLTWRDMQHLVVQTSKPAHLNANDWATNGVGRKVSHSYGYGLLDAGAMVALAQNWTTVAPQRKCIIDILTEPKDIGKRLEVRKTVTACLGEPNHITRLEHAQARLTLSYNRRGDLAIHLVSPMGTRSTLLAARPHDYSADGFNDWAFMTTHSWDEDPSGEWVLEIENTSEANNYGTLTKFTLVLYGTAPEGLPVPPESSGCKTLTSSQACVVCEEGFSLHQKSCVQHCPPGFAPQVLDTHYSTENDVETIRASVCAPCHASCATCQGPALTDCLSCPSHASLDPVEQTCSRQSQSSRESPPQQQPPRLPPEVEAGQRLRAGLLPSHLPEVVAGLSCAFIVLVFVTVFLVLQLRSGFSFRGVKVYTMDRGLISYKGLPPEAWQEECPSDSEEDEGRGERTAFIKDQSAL

Row | Sequence | furin cleavage Z-score (7.5 min) | furin cleavage Z-score (15 min) | furin cleavage Z-score (30 min)
1 | CAEVVTSTWVAGNASASA [HC136] | 0.215 (inactive) | -1.42 (inactive) | -0.55 (inactive)
2 | CAVVCDSMSYAGNASASA [HC92] | -1.45 (inactive) | 0.971 (inactive) | -0.149 (inactive)
3 | CARVARAMSIAGNASASA [FS-1797] | -0.644 (inactive) | 0.561 (inactive) | 2.57
4 | CAFTTLPALSAGNASASA [HC500] | 1.12 | -0.632 (inactive) | 1.28
5 | CAEPEPDVAVAGNASASA [HC1242] | -1.24 (inactive) | -1.89 (inactive) | 0.391 (inactive)
6 | CARVSRFVTWAGNASASA [FS-1804] | 0.465 (inactive) | 2.02 | 2.57
7 | CARVARFATSAGNASASA [FS-2529] | 2.89 | 4.14 (active) | 5.25 (active)
8 | CAHARKAVTHAGNASASA [HC1426] | -1.35 (inactive) | -0.868 (inactive) | 0.178 (inactive)
9 | CARVARDVAVAGNASASA [FS-3113] | 9.5 (active) | 11.7 (active) | 9.58 (active)
10 | CARFYRPVAVAGNASASA [FS-2670] | -2.66 (inactive) | -1.03 (inactive) | -2.39 (inactive)
11 | CARVARFVTHAGNASASA [FS-1798] | 0.861 (inactive) | 1.96 | 4.55 (active)
12 | CAEYTTPCSGAGNASASA [HC1969] | -0.151 (inactive) | -0.366 (inactive) | -0.644 (inactive)
13 | CAWFCLLLLAAGNASASA [HC1657] | -0.863 (inactive) | -0.454 (inactive) | -2.53 (inactive)
14 | CACREVPCHRAGNASASA [HC2440] | -0.508 (inactive) | -2.04 (inactive) | -1.44 (inactive)
15 | CASERSQPRGAGNASASA [HC187] | 0.546 (inactive) | 0.429 (inactive) | 0.503 (inactive)
16 | CAAKRRQKREAGNASASA [FS-1110] | 12.9 (active) | 13 (active) | 8.62 (active)
17 | CAPRRRKGRNAGNASASA [FS-1473] | 10.1 (active) | 11.5 (active) | 9.35 (active)
18 | CAWRQEMGGNAGNASASA [HC1277] | 0.884 (inactive) | -0.41 (inactive) | 1.35
19 | CASIRRQKREAGNASASA [FS-563] | 11.3 (active) | 10.3 (active) | 8.38 (active)
20 | CATVLDQAETAGNASASA [HC826] | 1.14 | 0.395 (inactive) | -0.728 (inactive)
21 | CAQTNWQKLEAGNASASA [HC1036] | 0.636 (inactive) | -0.515 (inactive) | -0.384 (inactive)
22 | CATVRRQKREAGNASASA [FS-1175] | 12.4 (active) | 13.7 (active) | 9.11 (active)

Row | Sequence | furin cleavage Z-score (7.5 min) | furin cleavage Z-score (15 min) | furin cleavage Z-score (30 min)
23 | CAYFSMVGNWAGNASASA [HC341] | -0.31 (inactive) | -0.533 (inactive) | -2.31 (inactive)
24 | CACKPLLREEAGNASASA [HC1229] | -2.56 (inactive) | 0.033 (inactive) | 0.531 (inactive)
25 | CAPRRHWTTQAGNASASA [HC308] | 0.172 (inactive) | -0.306 (inactive) | 0.325 (inactive)
26 | CAPRRRQQREAGNASASA [FS-1551] | 6.3 (active) | 4.83 (active) | 5.13 (active)
27 | CAVLSRQKREAGNASASA [FS-206] | 11.7 (active) | 9.59 (active) | 8.73 (active)
28 | CAVLSDFKTWAGNASASA [HC1154] | -0.128 (inactive) | -0.333 (inactive) | -0.963 (inactive)
29 | CATTPCAGSWAGNASASA [HC61] | -1.21 (inactive) | 0.988 (inactive) | 1.04
30 | CASFDPLVAEAGNASASA [HC1288] | -1.29 (inactive) | -0.652 (inactive) | 0.659 (inactive)
31 | CAEARRTMRSAGNASASA [FS-228] | 6.84 (active) | 6.18 (active) | 7.34 (active)
32 | CAWLERTMRSAGNASASA [FS-108] | 4.21 (active) | 5.66 (active) | 4.38 (active)
33 | CACAVRHMRSAGNASASA [FS-1513] | 0.659 (inactive) | 0.712 (inactive) | 1.2
34 | CALEVVTSTWAGNASASA [HC987] | 0.41 (inactive) | 0.551 (inactive) | 1.7
35 | CAEVVTSTWAAGNASASA [HC2243] | -0.622 (inactive) | 0.588 (inactive) | -0.814 (inactive)
36 | CAVVCCSMIYAGNASASA [HC2064] | -0.191 (inactive) | -0.994 (inactive) | 0.202 (inactive)
37 | CAGSPPSVASAGNASASA [HC1257] | -0.959 (inactive) | -1.08 (inactive) | 0.309 (inactive)
38 | CACFRRSKRAAGNASASA [FS-1514] | 9.65 (active) | 9.01 (active) | 6.16 (active)
39 | CARWRRSKRAAGNASASA [FS-959] | 11.1 (active) | 11.6 (active) | 8.46 (active)
40 | CARWRRTKGAAGNASASA [FS-1873] | -0.133 (inactive) | -1.53 (inactive) | -0.0248 (inactive)
41 | CACVRRSPCAAGNASASA [FS-2118] | -0.381 (inactive) | -1.71 (inactive) | -0.39 (inactive)
42 | CACFRKHPDAAGNASASA [HC453] | -1.37 (inactive) | -1.46 (inactive) | -0.48 (inactive)
43 | CAGSPRSKRAAGNASASA [FS-788] | 11.2 (active) | 9.92 (active) | 8.49 (active)
44 | CAGSSRRFRAAGNASASA [FS-1003] | -0.163 (inactive) | 1.3 | 2.13

— the supplement of paper PMC3545927
